Measured values from PubChem BioAssay (NCATS).
Results filed as inconclusive are left out. Activity calls are given as the source filed them. Unless noted, calls come from the whole dose curve; as a rule, active = well fitted curve in the direction sought with a large enough effect; inconclusive = small, poorly fitted or top-dose-only effect, or another doubt; inactive = no such curve, though single readings can be large; an effect the other way counts as inactive or inconclusive.

What was measured:
[1] = qHTS for Inhibitors of the Functional Ribonucleoprotein Complex (vRNP) of Lassa (LASV) Arenavirus: LASV Primary Screen - GLuc reporter signal (AID 1347082; calls by dose curve; tested in HEK293 reporter line; note: series mostly up to about 57 µM; % is set by controls: 0 for no effect and ±100 for the full control effect; nearly all actives have a fitted effect of over 60% in size)
[2] = qHTS for Inhibitors of the Functional Ribonucleoprotein Complex (vRNP) of Lassa (LASV) Arenavirus: Viability assay - alamar blue signal for LASV Primary Screen (AID 1347083; calls by dose curve; tested in HEK293 reporter line; note: series mostly up to about 57 µM; % is set by controls: 0 for no effect and ±100 for the full control effect; nearly all actives have a fitted effect of over 80% in size)
[3] = qHTS for Inhibitors of the Functional Ribonucleoprotein Complex (vRNP) of Lymphocytic Choriomeningitis Arenaviruses (LCMV): Viability assay - alamar blue signal for LCMV Primary Screen (AID 1347085; calls by dose curve; tested in HEK293 reporter line; note: series mostly up to about 57 µM; % is set by controls: 0 for no effect and ±100 for the full control effect; nearly all actives have a fitted effect of over 80% in size)
[4] = target: Nucleoprotein (Lymphocytic choriomeningitis virus (strain Armstrong)) (UniProt P09992); assay: qHTS for Inhibitors of the Functional Ribonucleoprotein Complex (vRNP) of Lymphocytic Choriomeningitis Arenaviruses (LCMV): LCMV Primary Screen - GLuc reporter signal (AID 1347086; calls by dose curve; note: series mostly up to about 57 µM; % is set by controls: 0 for no effect and ±100 for the full control effect; nearly all actives have a fitted effect of over 70% in size)
[5] = HepG2 viability counterscreen (readout 2: ATP content) against the NCATS DSHEA and TCM libraries (AID 1794840);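 note: HepG2 cells exposed to substances for about 24 h; 0% is about no effect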
How it was run: (§1)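 Readout 1: cellular protease activity, GF-AFC substrate (25 uM final, 30 min, fluorescence 380/510 nm). Readout 2: ATP content by CellTiter-Glo luminescence after 30 min at RT. Both follow ~24 h exposure of HepG2 cells (1,000/well) to substances.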

[6] = HepG2 viability counterscreen (readout 1: protease activity) against the NCATS DSHEA and TCM libraries (AID 1794841);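 note: cells exposed to compounds for about 24 h before the protease read; 0% is about no effect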
How it was run: as §1

[7] = target: Cytochrome P450 2D6 (Homo sapiens) (UniProt P10635); assay: qHTS for inhibitors of CYP2D6 against the NCATS DSHEA and TCM libraries (AID 1919972); note: % is set by controls: 0 for no effect and ±100 for the full control effect
How it was run: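 qHTS, concentration–response format with most substances from 19.5 nM. CYP2D6 + pro-luciferin substrate, 15 min with compound, then 1x NADPH regen, 30–45 min RT dark. Glo detection 30 min, luminescence. Quinidine control.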

[8] = KB-3-1 P-gp reporter qHTS against the NCATS DSHEA and TCM libraries (AID 1919975); note: 0% is about no effect
How it was run: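 Cell viability by CellTiter-Glo luminescence following ~72 h compound exposure (concentration-response). Uses parental, non-P-gp-overexpressing KB-3-1 line, 500 cells/well in DMEM/10% FBS, attached ~4 h before dosing.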

[9] = target: Cytochrome P450 1A2 (Homo sapiens) (UniProt P05177); assay: qHTS for inhibitors of CYPIA2 against the NCATS DSHEA and TCM libraries (AID 1919976);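 note: light from luciferin formed by CYP1A2 from a pro-luciferin substrate; series mostly up to about 37 µM; % is set by controls: 0 for no effect and ±100 for the full control effect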
How it was run: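 Furafylline served as the plate control. Compounds met CYP1A2 and pro-luciferin substrate 15 min before NADPH regeneration solution (1x) was added; after 30-45 min at RT, P450-Glo reagent was added for 30 min and luminescence was measured.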

[10] = KB-8-5-11 P-gp reporter qHTS against the NCATS DSHEA and TCM libraries (AID 1919977); note: 0% is about no effect
How it was run: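 CellTiter-Glo luminescence measured viability after ~72 h exposure (37C, 5% CO2) of KB-8-5-11 cervical adenocarcinoma cells overexpressing P-gp. Colchicine was omitted during assay. Substances were tested as titrations.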

[11] = qHTS Counterscreen for compound interference against the NCATS DSHEA and TCM libraries (AID 1919978); settings: firefly luciferase detection reagent interference, luminescence;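 note: compounds preincubated with 1 µM D-luciferin or buffer before detection reagent; % of control where 0% means no effect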
How it was run: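 With 1 uM D-luciferin or phosphate buffer only, compounds at final 19.5 nM–39.8 uM were incubated for 15 min at room temperature. Luciferase detection reagent was then added, and luminescence was measured after a further 30 min at room temperature.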

[12] = Dual reporter qHTS for agonist of Pregnane X Receptor (hPXR) against the NCATS DSHEA and TCM libraries: Fluorescence readout (AID 1920058); note: 0% is about no effect
How it was run: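 In this qHTS counter-read, reporter-bearing HepG2 cells in charcoal-stripped serum received substances for approximately 24 h before viability was assessed fluorometrically with CellTiter-Fluor.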

[13] = target: Nuclear receptor subfamily 1 group I member 2 (Homo sapiens) (UniProt O75469); assay: Dual reporter qHTS for agonist of Pregnane X Receptor (hPXR) against the NCATS DSHEA and TCM libraries: Luminescence readout (AID 1920059); note: 0% is about no effect
How it was run: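 hPXR-LucHepG2 cells in phenol red-free DMEM with 5% charcoal-stripped FBS, 2000 cells/well, attached 5 h, then exposed 24 h at 37C to compounds; rifampicin as positive agonist control (2.8 nM–92 uM). Luciferase luminescence read.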

[14] = target: Nuclear receptor subfamily 1 group I member 2 (Homo sapiens) (UniProt O75469); assay: Dual reporter qHTS for antagonist of Pregnane X Receptor (hPXR) against the NCATS DSHEA and TCM libraries: Luminescence Readout (AID 1920060);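 note: HepG2 cells carrying hPXR luciferase reporter stimulated with rifampicin at 2 µM; 0% is about no effect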
How it was run: (§2)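 In antagonist mode, 2 uM rifampicin was added to hPXR-Luc HepG2 cells alongside test substances, incubated 24 h at 37 C; luminescence gave reporter activity, and CellTiter-Fluor fluorescence (405/540 nm) gave viability.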

[15] = Dual reporter qHTS for antagonist of Pregnane X Receptor (hPXR) against the NCATS DSHEA and TCM libraries: Fluorescence Readout (AID 1920061); note: 0% is about no effect
How it was run: as §2

Sequence of Nuclear receptor subfamily 1 group I member 2 (Homo sapiens) (O75469 whole entry, looked up): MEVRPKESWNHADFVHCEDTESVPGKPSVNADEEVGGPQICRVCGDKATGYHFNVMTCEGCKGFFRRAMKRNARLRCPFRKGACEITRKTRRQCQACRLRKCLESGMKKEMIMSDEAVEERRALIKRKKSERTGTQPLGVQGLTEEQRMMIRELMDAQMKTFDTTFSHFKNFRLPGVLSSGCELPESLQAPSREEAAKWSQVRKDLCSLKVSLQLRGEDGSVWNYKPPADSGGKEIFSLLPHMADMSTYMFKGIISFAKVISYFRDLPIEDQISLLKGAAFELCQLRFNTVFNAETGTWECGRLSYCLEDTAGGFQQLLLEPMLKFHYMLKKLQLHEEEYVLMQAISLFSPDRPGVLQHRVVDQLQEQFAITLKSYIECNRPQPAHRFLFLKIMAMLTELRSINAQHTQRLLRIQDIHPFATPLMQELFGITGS
Sequence of Nucleoprotein (Lymphocytic choriomeningitis virus (strain Armstrong)) (P09992 whole entry, looked up): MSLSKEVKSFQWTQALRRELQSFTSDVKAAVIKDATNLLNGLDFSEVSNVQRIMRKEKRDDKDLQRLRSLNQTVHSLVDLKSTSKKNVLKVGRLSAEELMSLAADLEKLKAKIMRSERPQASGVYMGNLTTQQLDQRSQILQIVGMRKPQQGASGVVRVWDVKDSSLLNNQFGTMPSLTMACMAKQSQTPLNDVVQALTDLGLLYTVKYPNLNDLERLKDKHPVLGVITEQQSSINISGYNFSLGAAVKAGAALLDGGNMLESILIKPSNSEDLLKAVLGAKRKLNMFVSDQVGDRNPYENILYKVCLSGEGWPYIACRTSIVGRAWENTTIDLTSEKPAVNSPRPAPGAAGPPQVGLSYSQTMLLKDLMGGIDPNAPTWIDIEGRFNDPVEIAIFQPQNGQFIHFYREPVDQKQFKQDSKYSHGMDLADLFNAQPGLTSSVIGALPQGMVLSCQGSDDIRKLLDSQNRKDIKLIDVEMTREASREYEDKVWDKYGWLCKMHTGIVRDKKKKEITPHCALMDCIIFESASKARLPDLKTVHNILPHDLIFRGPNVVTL
Sequence of Cytochrome P450 2D6 (Homo sapiens) (P10635 whole entry, looked up): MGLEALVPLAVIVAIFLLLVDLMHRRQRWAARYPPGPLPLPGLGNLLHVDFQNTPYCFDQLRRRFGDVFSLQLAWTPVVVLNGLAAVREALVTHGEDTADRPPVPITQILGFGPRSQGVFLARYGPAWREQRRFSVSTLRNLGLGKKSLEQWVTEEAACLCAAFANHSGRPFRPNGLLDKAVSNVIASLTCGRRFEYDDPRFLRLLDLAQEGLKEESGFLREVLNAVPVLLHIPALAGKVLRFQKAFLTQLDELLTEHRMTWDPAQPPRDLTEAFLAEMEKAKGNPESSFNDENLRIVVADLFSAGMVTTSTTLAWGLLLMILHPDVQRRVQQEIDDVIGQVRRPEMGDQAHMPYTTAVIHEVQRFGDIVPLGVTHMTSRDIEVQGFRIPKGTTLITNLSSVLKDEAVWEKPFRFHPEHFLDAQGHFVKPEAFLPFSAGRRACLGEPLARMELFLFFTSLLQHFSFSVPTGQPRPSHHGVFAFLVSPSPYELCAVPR
Sequence of Cytochrome P450 1A2 (Homo sapiens) (P05177 whole entry, looked up): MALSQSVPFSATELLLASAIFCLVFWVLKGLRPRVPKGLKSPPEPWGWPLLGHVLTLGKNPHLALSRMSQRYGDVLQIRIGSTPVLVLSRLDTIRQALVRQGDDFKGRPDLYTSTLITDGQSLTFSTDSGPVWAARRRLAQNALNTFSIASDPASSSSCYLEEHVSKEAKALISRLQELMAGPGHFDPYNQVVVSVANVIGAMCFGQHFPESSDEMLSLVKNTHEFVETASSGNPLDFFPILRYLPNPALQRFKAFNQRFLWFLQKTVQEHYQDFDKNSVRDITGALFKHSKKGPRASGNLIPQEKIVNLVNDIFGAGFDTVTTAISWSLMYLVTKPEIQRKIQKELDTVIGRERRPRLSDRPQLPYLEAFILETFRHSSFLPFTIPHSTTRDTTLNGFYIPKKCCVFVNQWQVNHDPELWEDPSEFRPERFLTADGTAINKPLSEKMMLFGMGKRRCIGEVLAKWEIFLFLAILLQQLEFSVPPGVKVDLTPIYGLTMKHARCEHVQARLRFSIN

C=C(C)[C@@H]1CC=C(C=O)CC1
inactive: Potency [1] | Potency [2] | Potency [3] | Potency [4] | outcome [5] | outcome [6] | outcome [7] | outcome [8] | Potency [9] | outcome [10] | max response [11] -1.03% | outcome [12] | outcome [13] | outcome [14] | outcome [15]
